Test results: PubChem BioAssay (Tox21)
Inconclusive results are not listed. Activity calls are given as the source filed them. Calls come from the whole dose curve; as a rule, active = well fitted cell-killing curve with a large enough effect in the repeat runs; inconclusive = weak or mixed curves, or effect the other way; inactive = flat fitted curve, though single readings scatter.

Assay: qHTS assay to identify small molecule antagonists of the estrogen receptor alpha (ER-alpha) signaling pathway using the BG1 cell line in the presence of 0.1 nM 17-beta-estradiol - cell viability counter screen (AID 1259241); note: nearly all actives have a fitted effect of over 40% in size
Conditions: VM7Luc4E2 (BG1) viability, CellTiter-Fluor protease, 22 h, 0.1 nM estradiol agonist added; series mostly up to 92.4 µM; activity change, negative = cytotoxicity: at the top concentration
Description: National Center for Advancing Translational Sciences [NCATS]
NIH Chemical Genomics Center [NCGC]
U.S. Environmental Protection Agency [EPA]
National Institutes of Environmental Health Sciences [NIEHS]
National Toxicology Program [NTP]
U.S. Food and Drug Administration [FDA]
Estrogen receptor (ER), a member of the nuclear hormone receptor plays an important role in development, metabolic homeostasis and reproduction. Two subtypes of ER, ER-alpha and ER-beta, have similar expression patterns with some uniqueness in both types. Endocrine disrupting chemicals (EDCs) and their interactions with steroid hormone receptors like ER causes disruption of normal endocrine function. Therefore, it is important to understand the effect of environmental chemicals in ER signaling pathway. For identifying ER antagonists, VM7Luc4E2 cell line was used to screen against Tox21 compound libraries.
VM7Luc4E2 cell line (provided by Denison MS, University of California) endogenously express full-length ER-alpha and is stably transfected with a plasmid containing four estrogen responsive elements (ERE) upstream of a luciferase reporter gene. The current screening for identification of ER-alpha inhibitors against Tox21 compound libraries used lower concentration (0.1 nM) of 17beta-Estradiol as a stimulator. The cytotoxicity of the Tox21 compound libraries against VM7Luc4E2 cell line was tested by measuring live-cell protease activity using CellTiter-Fluor assay in the same wells.
Tox21 Assay Protocol Summary:
VM7Luc4E2 cells were cultured in phenol red free assay medium containing 10% charcoal stripped FBS for 5 days prior to the assay. The cells were dispensed at 4,000 cells/well in 4 uL of assay medium into white wall/solid-bottom 1536-well plates (Corning Life Sciences, Corning, NY) using a Multidrop Combi (ThermoFisher Scientific, Waltham, MA) dispenser. After the assay plates were incubated at 37C and 5% CO2 for 24 hr, 23 nL of compounds dissolved in DMSO, positive controls or DMSO only was transferred to the assay plates by a Pintool station (Kalypsys, San Diego, CA). The transfer of compounds was followed by the addition of 1 uL of 0.1 nM (final concentration) agonist (17beta-Estradiol)/assay medium using a Flying Reagent Dispenser (FRD, Aurora Discovery, San Diego, CA). The plates were incubated at 37C and 5% CO2 for 22 hr. For cytotoxicity assay, 1 uL of CellTiter-Fluor reagent (Promega Corporation, Madison, WI) was added to each well using the FRD and after 30 min incubation at 37C and 5% CO2, The fluorescence intensity was measured using ViewLux plate reader (PerkinElmer, Shelton, CT).
% is set by controls: 0 for no effect and ±100 for the full control effect; potency is the fitted concentration of half-maximal effect.

Compound | activity change, negative = cytotoxicity | Potency
CCOc1nc(F)cc2nc(S(=O)(=O)Nc3c(Cl)cccc3Cl)nn12 | -0.72% (inactive) | –
C[N+](C)(C)CCCl | -2.09% (inactive) | –
CC1(C)[C@H](C=C(Cl)Cl)[C@@H]1C(=O)O[C@@H](C#N)c1cccc(Oc2ccccc2)c1 | 15.7% (inactive) | –
O=[N+]([O-])c1ccc(F)c([N+](=O)[O-])c1 | – | 17.4 µM (active)
Cc1c(F)c(F)c(COC(=O)C2C(/C=C(\Cl)C(F)(F)F)C2(C)C)c(F)c1F (stereo not given) | 6.9% (inactive) | –
CO/N=C(/C(=O)OC)c1ccccc1COc1ccccc1C | -0.438% (inactive) | –
CCBr | 14.8% (inactive) | –
O=S(=O)(O)C(F)(F)C(F)(F)C(F)(F)C(F)(F)F | -2.81% (inactive) | –
CC(C)(C)C(O)C(Oc1ccc(Cl)cc1)n1cncn1 (stereo not given) | -1.73% (inactive) | –
N#CCc1ccccc1 | 18.8% (inactive) | –
O=C(O)COc1ccc(Cl)cc1 | 7.22% (inactive) | –
COc1ccc(-c2ccccc2)cc1NNC(=O)OC(C)C | -22.9% (inactive) | –
N#CCC#N | -0.835% (inactive) | –
NCCCNCCCN | -7.39% (inactive) | –
CC(C)(CCl)C(=O)Cl | -0.314% (inactive) | –
C#CCOC(C(=O)OCCN(C)C)(c1ccccc1)c1ccccc1 | -9.53% [at 42.5 µM] (inactive) | –
C[C@H]1CNCCc2ccc(Cl)cc21 | -6.42% [at 42.5 µM] (inactive) | –
COP(=S)(OC)Oc1cc(Cl)c(I)cc1Cl | 6% (inactive) | –
CCCCCC[N+](=O)[O-] | 8.7% (inactive) | –
O=C(CBr)Nc1ccc(Cl)cc1C(=O)c1ccccc1F | 1.02% [at 42.5 µM] (inactive) | –

Compound | activity change, negative = cytotoxicity | Potency
CC(C)(OO)c1ccccc1 | 0.405% (inactive) | –
CC(C)(C)c1cc([N+](=O)[O-])cc([N+](=O)[O-])c1O | – | 13.6 µM (active)
CCOC(=O)CBr | -0.0491% (inactive) | –
Clc1cc(Cl)c(Cl)c(Cl)c1 | 0% (inactive) | –
O=C(CCl)c1ccc(Cl)cc1Cl | – | inactive
S=C=NCc1ccccc1 | 8.71% (inactive) | –
O=C(C(Cl)(Cl)Cl)C(Cl)(Cl)Cl | 5.95% (inactive) | –
CCCCOC(=O)c1ccccc1C(=O)OCc1ccccc1 | – | inactive
Nc1nc(N)nc(N)n1 | 8.02% (inactive) | –
O=NN1CCNCC1 | 0.764% (inactive) | –
C=CCCl | 5.49% (inactive) | –
Clc1ccc(C(OCCN2CCCCC2)c2ccccc2)cc1 (stereo not given) | -24.9% [at 42.5 µM] (inactive) | –
ClCCCCBr | 6.64% (inactive) | –
Sc1ccccc1Cl | 4.59% [at 42.5 µM] (inactive) | –
COC(C)(C)CCC[C@H](C)C/C=C/C(C)=C/C(=O)OC(C)C | -8.08% (inactive) | –
NNC(=O)c1cccnc1 | -21.6% (inactive) | –
CC(=O)c1cc2c(cc1C)C(C)(C)C(C)CC2(C)C (stereo not given) | -0.458% (inactive) | –
CCOC(=O)COc1cc(-c2nn(C)c(OC(F)F)c2Cl)c(F)cc1Cl | 0.173% (inactive) | –
C=COC(C)=O | -0.6% (inactive) | –
COP(=O)(OC)O/C(=C/Cl)c1cc(Cl)c(Cl)cc1Cl | 2.98% (inactive) | –
